# PubChem BioAssay (NCI)
# Compounds without any hit were thinned out: in the full panel of roughly 83,000, 20% have a hit.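 A percent growth of 40 corresponds to 60% growth inhibition; 0 means no net growth; -100 means all cells died. Active threshold: below 10.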 A number with no mark means an inactive call. Active and inactive are the calls of the source.
# Tested on: HOP-92 NSCLC
# Assay: NCI-60 one-dose screen, 48 h (100 = growth as untreated, 0 = no growth, -100 = all killed)
# Details: 10 µM unless noted
row,SMILES,growth
1,CN1CCN(CCCOc2ccc3nc(Nc4ccc(F)c(F)c4)ccc3c2)CC1,5.74% (active)
2,CC(CN1CCCCC1)C(=O)c1ccccc1 (configuration not stated),79%
3,Cc1cc(/C=C\c2ccc3ccccc3[n+]2C)c(O)c2ncccc12,19.4%
4,COc1ccc2cc(-c3cc(OC)c(OC)c(OC)c3)c(=O)oc2c1,79.2%
5,Cc1ccc(C2SCC(=O)N2Cc2ccccc2)cc1 (configuration not stated),81.7%
6,Cc1ccc(S(=O)(=O)Oc2cc(OS(=O)(=O)c3ccc(C)cc3)cc(OS(=O)(=O)c3ccc(C)cc3)c2)cc1,72.1%
7,CS(=O)c1cccc(-c2ccc3nc(N)n(-c4ccc(C(F)(F)F)cc4)c(=O)c3c2)c1 (configuration not stated),66.1%
8,Clc1ccc(-c2c3ccc(=[N+]4CCCCC4)cc-3oc3cc(N4CCCCC4)ccc23)cc1,-70.1% (active)
9,O=C1Nc2ccccc2/C1=C/c1cn(C(=O)c2c(Cl)cccc2Cl)c2ccccc12,49.1%
10,CC1CC(C(C)(C)C)C(=O)C(C(C)(C)C)C1 (configuration not stated),85%
11,COc1ccc(-c2nc(SCCC(C)C)nc(N/N=C\c3ccccc3O)c2C#N)cc1,88.4%
12,O=C1CCc2c(sc3[nH]c(=S)n(-c4ccc(OC(F)(F)F)cc4)c(=O)c23)C1,-10.3% (active)
13,CC(C)CC(NC(=O)CN(Cc1ccccc1)S(C)(=O)=O)C(=O)O (configuration not stated),-0.442% (active)
14,COc1cc(N=Nc2ccc(N)cc2)c(OC)cc1N=Nc1ccccc1.[Cl][Zn][Cl],71.5%
15,CCC1(C2CCCC2)NC(=O)NC1=O (configuration not stated),78.1%
16,Cc1ccc(C(=O)C2=C(O)C(=O)N(Cc3cccnc3)C2c2ccccc2F)o1 (configuration not stated),83.9%
17,COc1cccc(-c2nc3sccn3c2/C=C/C(=O)c2ccc(C(F)(F)F)cc2)c1,66.4%
18,COc1ccc2c(c1)C(=O)/C(=C/c1ccc(OCC(=O)Nc3nccs3)cc1)O2,-78.8% (active)
19,CC/C=C/C/C=C/C/C=C/C/C=C/C/C=C/C/C=C/CCC(=O)Nc1ccn([C@@H]2O[C@H](CO)[C@@H](O)C2(F)F)c(=O)n1,32.1%
20,NC(=N\N=C/c1ccccc1[N+](=O)[O-])/C(N)=N\N=C/c1ccccc1[N+](=O)[O-],89%
21,O=C(Cc1ccc(F)c(F)c1)Nc1cc(C2(C(F)(F)F)CC2)nn1Cc1ccccc1,-17.7% (active)
22,O=C(/C=C/c1ccc(Cl)nc1)c1ccc(Cl)cc1Cl,110%
23,O=C(Nc1ccccc1Cl)Oc1ccc(-c2ccccc2)cc1,94.4%
24,CN(c1ccccc1)c1ccc2c(c1)OCCC21CC1Nc1cnccc1C(=O)O (configuration not stated),101%

# Tested on: NCI-H522 lung
# Assay: as above
# Details: 10 µM unless noted
row,SMILES,growth
1,Cc1c(C(=O)NC(Cc2ccccc2)C(O)C(=O)NCc2ccc(F)cc2)[nH]c2ccccc2c1=O (configuration not stated),93.5%
2,Cc1cc(C(=O)c2ccccc2)c(C)c2c1[nH]c1ccc(Cl)cc12,20.8%
3,COc1ccc(C(=O)/C=C/c2c(C(F)(F)F)nc3sccn23)cc1OC,93.1%
4,O=Cc1c[nH]c2ccc(-c3csc4ccccc34)cc12,41.3%
5,Cc1ccc(/C=C/c2c(C(=O)/C=C/c3ccc(C(F)(F)F)cc3)c(C)nc3ccccc23)cc1,-10.5% (active)
6,N#CC1=C(/N=C/c2ccccc2)Oc2c(ccc3ccccc23)C1c1ccccc1 (configuration not stated),-4.7% (active)
7,O=C(NCCc1ccc(O)c(O)c1)C12CC3CC(CC(C3)C1)C2,9.83% (active)
8,Cc1cc(=O)[nH]c(N=Nc2c(O)[nH]c3ccccc23)n1,103%
9,COc1ccc2oc3c(C)c4c(c(C)c3c2c1)C(=O)N(Cc1ccccc1)C4=O,87.5%
10,COc1ccc2[nH]c(O)c(/C=c3/cc4c(c(-c5cc(OC)c(OC)c(OC)c5)n3)=Nc3ccccc3-4)c2c1,50.4%
11,CC(=O)c1nc(Nc2ccc(C)cc2)sc1C,86.9%
12,COc1ccc(N=C(c2ccccc2)C2C(=O)c3ccccc3C2=O)cc1,67%
13,CCCCc1ccc(Nc2ccc(Nc3ccc(CCCC)cc3S(=O)(=O)O)c3c2C(=O)c2ccccc2C3=O)c(S(=O)(=O)O)c1,65%
14,Cc1nn(-c2ccccc2)c2nc3c(c(-c4ccc(Cl)cc4)c12)CNC1(CCSCC1)N3,110%
15,CN1CCN(CCCOc2ccc3nc(Nc4ccc(F)c(F)c4)ccc3c2)CC1,-50.4% (active)
16,CC(CN1CCCCC1)C(=O)c1ccccc1 (configuration not stated),-57.1% (active)
17,Cc1cc(/C=C\c2ccc3ccccc3[n+]2C)c(O)c2ncccc12,32.1%
18,COc1ccc2cc(-c3cc(OC)c(OC)c(OC)c3)c(=O)oc2c1,48.3%
19,Cc1ccc(C2SCC(=O)N2Cc2ccccc2)cc1 (configuration not stated),83.6%

row,SMILES,growth
1,Cc1ccc(S(=O)(=O)Oc2cc(OS(=O)(=O)c3ccc(C)cc3)cc(OS(=O)(=O)c3ccc(C)cc3)c2)cc1,80.8%
2,CS(=O)c1cccc(-c2ccc3nc(N)n(-c4ccc(C(F)(F)F)cc4)c(=O)c3c2)c1 (configuration not stated),80.8%
3,Clc1ccc(-c2c3ccc(=[N+]4CCCCC4)cc-3oc3cc(N4CCCCC4)ccc23)cc1,-87.7% (active)
4,O=C1Nc2ccccc2/C1=C/c1cn(C(=O)c2c(Cl)cccc2Cl)c2ccccc12,55.3%
5,CC1CC(C(C)(C)C)C(=O)C(C(C)(C)C)C1 (configuration not stated),90.8%
6,COc1ccc(-c2nc(SCCC(C)C)nc(N/N=C\c3ccccc3O)c2C#N)cc1,84.6%
7,O=C1CCc2c(sc3[nH]c(=S)n(-c4ccc(OC(F)(F)F)cc4)c(=O)c23)C1,7.42% (active)
8,CC(C)CC(NC(=O)CN(Cc1ccccc1)S(C)(=O)=O)C(=O)O (configuration not stated),103%
9,COc1cc(N=Nc2ccc(N)cc2)c(OC)cc1N=Nc1ccccc1.[Cl][Zn][Cl],108%
10,CCC1(C2CCCC2)NC(=O)NC1=O (configuration not stated),103%
11,Cc1ccc(C(=O)C2=C(O)C(=O)N(Cc3cccnc3)C2c2ccccc2F)o1 (configuration not stated),106%
12,COc1cccc(-c2nc3sccn3c2/C=C/C(=O)c2ccc(C(F)(F)F)cc2)c1,55.6%
13,COc1ccc2c(c1)C(=O)/C(=C/c1ccc(OCC(=O)Nc3nccs3)cc1)O2,-61% (active)
14,CC/C=C/C/C=C/C/C=C/C/C=C/C/C=C/C/C=C/CCC(=O)Nc1ccn([C@@H]2O[C@H](CO)[C@@H](O)C2(F)F)c(=O)n1,39.8%
15,NC(=N\N=C/c1ccccc1[N+](=O)[O-])/C(N)=N\N=C/c1ccccc1[N+](=O)[O-],89.3%
16,O=C(Cc1ccc(F)c(F)c1)Nc1cc(C2(C(F)(F)F)CC2)nn1Cc1ccccc1,-24.6% (active)
17,O=C(/C=C/c1ccc(Cl)nc1)c1ccc(Cl)cc1Cl,38.7%
18,O=C(Nc1ccccc1Cl)Oc1ccc(-c2ccccc2)cc1,103%
19,CN(c1ccccc1)c1ccc2c(c1)OCCC21CC1Nc1cnccc1C(=O)O (configuration not stated),63.7%
